Test results taken from PubChem BioAssay (NCI).
This is part of a sample that, as a whole, favours compounds with a hit. Of some 83,000 tested, about 20% had one in any assay.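 Note: values are percent growth. 100 is the growth of untreated cells, values between 100 and 0 indicate rising inhibition; between -100 and 0 indicates cell death.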 Calls of active or inactive are those of the source. Rule for the calls: active = growth percent below 10; inactive = the rest.

Experiments:
Experiment in all cases: NCI-60 one-dose screen, 48 h (100 = growth as untreated, 0 = no growth, -100 = all killed)
Settings in all cases: 10 µM unless noted
HCT-15 colon = system: HCT-15 colon
HT29 colon = system: HT29 colon
SNB-75 CNS = system: SNB-75 CNS
SNB-19 CNS = system: SNB-19 CNS
U251 CNS = system: U251 CNS
PC-3 prostate = system: PC-3 prostate
SK-MEL-5 melanoma = system: SK-MEL-5 melanoma
UACC-62 melanoma = system: UACC-62 melanoma
LOX IMVI melanoma = system: LOX IMVI melanoma
SK-MEL-28 melanoma = system: SK-MEL-28 melanoma
SK-MEL-2 melanoma = system: SK-MEL-2 melanoma
SN12C renal = system: SN12C renal
UO-31 renal = system: UO-31 renal
TK-10 renal = system: TK-10 renal
ACHN renal = system: ACHN renal
CAKI-1 renal = system: CAKI-1 renal
A498 renal = system: A498 renal
CCRF-CEM leukemia = system: CCRF-CEM leukemia
MOLT-4 leukemia = system: MOLT-4 leukemia
EKVX NSCLC = system: EKVX NSCLC

Row | Compound | growth (HCT-15 colon) | growth (HT29 colon) | growth (SNB-75 CNS) | growth (SNB-19 CNS) | growth (U251 CNS) | growth (PC-3 prostate) | growth (SK-MEL-5 melanoma) | growth (UACC-62 melanoma) | growth (LOX IMVI melanoma) | growth (SK-MEL-28 melanoma) | growth (SK-MEL-2 melanoma) | growth (SN12C renal) | growth (UO-31 renal) | growth (TK-10 renal) | growth (ACHN renal) | growth (CAKI-1 renal) | growth (A498 renal) | growth (CCRF-CEM leukemia) | growth (MOLT-4 leukemia) | growth (EKVX NSCLC)
1 | CCCCCCCCCCCCCCCCOc1ccc(S(=O)(=O)N(C)C)cc1[N+](=O)[O-] | 97.2% (inactive) | 96.4% (inactive) | 21.2% (inactive) | 78.9% (inactive) | 50.6% (inactive) | 94.4% (inactive) | 101% (inactive) | 86.7% (inactive) | 120% (inactive) | 107% (inactive) | 97.1% (inactive) | 93.1% (inactive) | 98.5% (inactive) | 86% (inactive) | 93.5% (inactive) | 99.1% (inactive) | 118% (inactive) | 114% (inactive) | 103% (inactive) | –
2 | FC(F)(F)C1=NNC(c2ccc3ccccc3c2)=NN1 | 97.9% (inactive) | 107% (inactive) | 80.3% (inactive) | 96.6% (inactive) | 99.2% (inactive) | 109% (inactive) | 97.8% (inactive) | 101% (inactive) | 90.5% (inactive) | 112% (inactive) | 111% (inactive) | 93.7% (inactive) | 65.6% (inactive) | 129% (inactive) | 90.1% (inactive) | 102% (inactive) | 90.5% (inactive) | 92.4% (inactive) | 107% (inactive) | –
3 | CC(=O)O[C@H]1[C@H](CC#CC#CC[C@@H]2C[C@]3(C)[C@H]4CC=C5[C@H]6[C@@H](C)[C@H](C)CC[C@]6(C(=O)NCCCCCCCCN)CC[C@@]5(C)[C@]4(C)CC[C@H]3C(C)(C)[C@H]2OC(C)=O)C[C@]2(C)[C@H]3CC=C4[C@H]5[C@@H](C)[C@H](C)CC[C@]5(C(=O)NCCCCCCCCN)CC[C@@]4(C)[C@]3(C)CC[C@H]2C1(C)C | 108% (inactive) | 98.2% (inactive) | 94.7% (inactive) | 107% (inactive) | 98.2% (inactive) | 92.8% (inactive) | 105% (inactive) | 112% (inactive) | 96.9% (inactive) | 124% (inactive) | 125% (inactive) | 97.8% (inactive) | – | 145% (inactive) | 119% (inactive) | 101% (inactive) | 118% (inactive) | 105% (inactive) | 103% (inactive) | 110% (inactive)
4 | COc1ccc2[nH]c(O)c(/C=c3/ccc4c(c3)N=C(c3ccc(F)cc3)N=4)c2c1 | 50.1% (inactive) | 84.5% (inactive) | -12.3% (active) | 87.1% (inactive) | 42.1% (inactive) | 47.4% (inactive) | 61.5% (inactive) | 90.1% (inactive) | 16.3% (inactive) | 72.7% (inactive) | 110% (inactive) | 50.2% (inactive) | 63.2% (inactive) | 116% (inactive) | 31.2% (inactive) | 20.1% (inactive) | 92.9% (inactive) | 42.5% (inactive) | 67.7% (inactive) | –
5 | COc1ccc(C(=O)c2c(N)nc3n2CCCC3)cc1OC | 98.4% (inactive) | 94.7% (inactive) | 85.1% (inactive) | 110% (inactive) | 98.5% (inactive) | 101% (inactive) | 100% (inactive) | 109% (inactive) | 97% (inactive) | 108% (inactive) | 103% (inactive) | 109% (inactive) | 84.3% (inactive) | 92.8% (inactive) | 107% (inactive) | 93.9% (inactive) | 98.6% (inactive) | 99.8% (inactive) | 84.1% (inactive) | –
6 | COc1ccc(-c2nn(-c3cccc(Cl)c3)cc2/C=C2\C(=N)N(c3ccccc3)N=C2N)cc1 | 44.5% (inactive) | 57.4% (inactive) | 81.6% (inactive) | 83.5% (inactive) | 66.3% (inactive) | 39.6% (inactive) | 34.8% (inactive) | -3.26% (active) | 6.46% (active) | 32.8% (inactive) | 69.5% (inactive) | 45.9% (inactive) | 6.27% (active) | 80.7% (inactive) | 20.7% (inactive) | -27.6% (active) | 75.3% (inactive) | 12.3% (inactive) | 6.35% (active) | –
7 | Fc1cnccc1-c1nc2ccc3[nH]ncc3c2c2c1CCCC2 | 12.4% (inactive) | 25.4% (inactive) | -25.5% (active) | 44.2% (inactive) | 29.6% (inactive) | 27.1% (inactive) | 29% (inactive) | 17.3% (inactive) | 22.8% (inactive) | 24.3% (inactive) | -1.94% (active) | 25.6% (inactive) | 11.6% (inactive) | 13.7% (inactive) | 7.42% (active) | -4.24% (active) | 0.691% (active) | 16.1% (inactive) | 21.2% (inactive) | –
8 | CC(CN1CCN(CCOCCO)CC1)CN1c2ccccc2Sc2ccc(Cl)cc21 (stereo unspecified) | 32.7% (inactive) | -30.1% (active) | 69.7% (inactive) | 100% (inactive) | 58.6% (inactive) | 43.9% (inactive) | 16.1% (inactive) | -42.8% (active) | 20.5% (inactive) | 49% (inactive) | 80.7% (inactive) | 69.9% (inactive) | 50.1% (inactive) | 74.4% (inactive) | 69.4% (inactive) | 69.4% (inactive) | 43.9% (inactive) | 63.2% (inactive) | 28.5% (inactive) | –
9 | COc1ccc(C(=O)C(CN(C)C)c2ccccc2)cc1 (stereo unspecified) | -49.3% (active) | 19.1% (inactive) | 25.1% (inactive) | 91.2% (inactive) | 31.6% (inactive) | 52.4% (inactive) | 43.7% (inactive) | 33.8% (inactive) | 10.3% (inactive) | -44.9% (active) | 14.6% (inactive) | 31.4% (inactive) | – | 29.5% (inactive) | -71.4% (active) | -46.7% (active) | 60.2% (inactive) | 12.6% (inactive) | 21.7% (inactive) | 28.1% (inactive)
10 | COc1ccc(/C(=C\c2cc(OC)c(OC)c(OC)c2)C(=O)Nc2nc3ccc(Cl)cc3s2)cc1 | 93.2% (inactive) | 88.3% (inactive) | 89% (inactive) | 105% (inactive) | 90.8% (inactive) | 87.5% (inactive) | 87.6% (inactive) | 77.6% (inactive) | 92.5% (inactive) | 107% (inactive) | 94.8% (inactive) | 96.9% (inactive) | 76.4% (inactive) | 92.4% (inactive) | 103% (inactive) | 83.2% (inactive) | 97.4% (inactive) | 85% (inactive) | 64.4% (inactive) | –
11 | COc1cc(-c2nc(-c3nc4cc(C(=O)c5ccccc5)ccc4[nH]3)cc3c2[nH]c2ccccc23)cc(OC)c1OC | 83.1% (inactive) | 104% (inactive) | 71.5% (inactive) | 103% (inactive) | 82% (inactive) | 65.8% (inactive) | 75.2% (inactive) | 76% (inactive) | 85.2% (inactive) | 102% (inactive) | 87.3% (inactive) | 89.5% (inactive) | 73.2% (inactive) | 106% (inactive) | 87.2% (inactive) | 84% (inactive) | 105% (inactive) | 57.2% (inactive) | 63% (inactive) | –
12 | Cc1ccc(/C=C/C(=N/N=C(N)N)c2ccccc2)cc1 | 27.6% (inactive) | 4.56% (active) | -0.425% (active) | 38.9% (inactive) | 13.4% (inactive) | 19% (inactive) | 11.3% (inactive) | 33.9% (inactive) | 30.8% (inactive) | 46.2% (inactive) | 49.3% (inactive) | 34.3% (inactive) | 21.7% (inactive) | 44% (inactive) | 48.5% (inactive) | 16.4% (inactive) | -5.04% (active) | 25.2% (inactive) | 24% (inactive) | –
13 | O=C(Oc1c(Cl)c(Cl)c(Cl)c(Cl)c1Cl)C1CCCN1C(=O)OCc1ccccc1 (stereo unspecified) | 15.4% (inactive) | 89.1% (inactive) | 36.4% (inactive) | 26.2% (inactive) | 18.3% (inactive) | 10.7% (inactive) | 76.2% (inactive) | 75.2% (inactive) | 64.8% (inactive) | 99% (inactive) | 69.9% (inactive) | 60% (inactive) | 56.1% (inactive) | 67.3% (inactive) | 17% (inactive) | 90.4% (inactive) | 12.3% (inactive) | 10.8% (inactive) | 15.5% (inactive) | –
14 | O=C(NCC(c1ccsc1)N1CCCCCC1)c1ccc(C(F)(F)F)cc1 (stereo unspecified) | 100% (inactive) | 82% (inactive) | 87.6% (inactive) | 87.9% (inactive) | 90.7% (inactive) | 88.5% (inactive) | 94.9% (inactive) | 99.1% (inactive) | 78.9% (inactive) | 110% (inactive) | 94.3% (inactive) | 96.8% (inactive) | 88.1% (inactive) | 94.5% (inactive) | 103% (inactive) | 85% (inactive) | 89.4% (inactive) | 96.2% (inactive) | 78.2% (inactive) | –
